Shown are actives, neighbours in structure and some others; about 3% of the full set was active somewhere.
Wnt bcat act – activates Wnt/beta-catenin signaling in a reporter cell assay | activator, plate reader | activation, % at 9.35 µM | 300,000 tested, 1.2% active; in the data active = activation above about 30%, passing the limit was not always enough
MITF act – MITF TRPM1 promoter activation in melanoma cells. SK-MEL-5 TRPM1-promoter luciferase, 24 h; % of positive control, neutral wells = 0. activation, % at 12.5 µM. 300,000 tested, 0.75% active;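 active = mean activation of at least 80% with every replicate also reaching 80%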
C2C12 statin – suppressors of simvastatin-induced myotoxicity in C2C12 myotubes; ATP luminescence, 48 h; scaled: DMSO 0, geranylgeraniol control 100; rescue of ATP level, % at 7.49 µM; 330,000 tested, 0.78% active;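 active = mean ATP rescue above about 67%, or every replicate alone reaching that limit, limit read from the data, passing the limit was not always enough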;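 note: myotubes were challenged with 10 µM simvastatin during compound exposure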
esBAF inh – inhibitors of esBAF chromatin remodeling in mouse ES cells. Bmi1-luciferase knock-in reporter, 24 h; 100% = twice the neutral-well signal. reporter increase, % at 12.5 µM. 350,000 tested, 2% active; in the data active = activation above about 40%;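 note: a rise in the Bmi1 reporter signal indicates esBAF inhibition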
Hits are given with their value; n = inactive; u = inconclusive; x = no result shown.

SMILES	Wnt bcat act	MITF act	C2C12 statin	esBAF inh
O=C(CN1CCN(S(=O)(=O)c2ccc(Br)cc2)CC1)Nc1ccc2c(c1)OCCO2	x	n	144	n
CO[C@H]1CN(C)C(=O)c2cc(NC(=O)C3CC3)ccc2OC[C@@H](C)N(C(=O)c2cnccn2)C[C@@H]1C	x	x	n	n
O=C(NC(=S)Nc1cccc2[nH]ncc12)c1ccccc1	n	n	n	n
CC(C)NC(=O)N(C)C[C@@H]1OCCCC[C@H](C)Oc2ccc(NS(=O)(=O)c3ccc(Cl)cc3)cc2C(=O)N([C@H](C)CO)C[C@H]1C	x	x	x	n
c1ccc(-c2noc(-c3ccc4c(c3)OCO4)n2)cc1	n	n	x	x
COc1ccc(S(=O)(=O)Nc2ccc3c(c2)C(=O)N([C@H](C)CO)C[C@H](C)[C@@H](CN(C)C)O3)cc1	x	x	n	n
N#Cc1ccccc1OCC(=O)Nc1ccc2c(c1)OCCO2	n	n	n	66
CCCNC(=O)N(C)C[C@@H]1Oc2cc(C3=CCCC3)ccc2S(=O)(=O)N([C@@H](C)CO)C[C@H]1C	x	x	n	n
C#CCn1c(=NC(=O)c2cccs2)sc2cccc(OC)c21	n	n	n	54
CCc1ccc(S(=O)(=O)c2n[nH]n3c2nc(=O)c2ccccc23)cc1	n	n	n	n
CC(C)(C)n1ncc2c(=O)n(CC(=O)c3ccc(Cl)cc3)cnc21	x	n	n	74
CCC(=O)Nc1nc(-c2ccc3c(c2)OCCO3)cs1	n	n	n	u
CC(/C=N/NC(=O)c1ccco1)=C\c1ccccc1	n	n	n	n
CCC(C)(C)C1CCc2[nH]nc(C(=O)NC3CCCCC3)c2C1 (stereo unspecified)	n	n	n	58
CCCCN1CCc2c([nH]c3c(C)cccc23)C1=O	n	92	x	x
CCOC(=O)Cc1csc(NC(=O)c2sc3nc4ccc(C)cc4cc3c2N)n1	x	x	n	n
O=C(NC[C@H]1[C@H](c2ccccc2)[C@H](CO)N1CC1CCCC1)C1CC1	x	x	n	n
COc1cc(OC)cc(C(=O)Nc2cccc(-c3ccc(N4CCOCC4)nn3)c2)c1	n	101	n	n
CCCNC(=O)Nc1ccc2c(c1)C(=O)N(C)[C@H]1CC[C@H](CC(=O)NCCCN(C)C)O[C@H]1CO2	x	x	n	n
CC(=Nc1ccc(O)cc1)c1sc2ccccc2c1O	x	n	x	x
COc1ccc(NC(=O)N(C)C[C@H]2Oc3ccc(NS(=O)(=O)c4ccc(OC)cc4)cc3CC(=O)N([C@@H](C)CO)C[C@@H]2C)cc1	x	x	n	n
CCC(=O)Nc1nc(-c2ccc3c(c2)CC(C)N3S(C)(=O)=O)cs1 (stereo unspecified)	n	n	n	54
O=C(NCC(=O)N1CCCCC1)c1sc2ccccc2c1Cl	45	114	n	n
CC(C=NNC(=O)C(=O)NN=CC(C)=Cc1ccccc1)=Cc1ccccc1	x	n	n	n
C[C@@H]1CN([C@H](C)CO)C(=O)c2cc(/C=C/c3ccccc3)cnc2O[C@H]1CN(C)C(=O)c1ccc(F)cc1	x	x	n	n
SMILES	Wnt bcat act	MITF act	C2C12 statin	esBAF inh
O=C(Nc1cccnc1)c1cc(-c2ccc(Cl)cc2Cl)on1	43.2	n	n	n
COc1ccccc1N1CCN(CC(=O)c2ccc(F)cc2)CC1	n	x	n	42
CC(=O)N1[C@@H]2c3cccc(=O)n3C[C@@H]2[C@@H](CO)[C@@H]1C(=O)NCc1ccccc1F	x	x	n	n
COc1ccccc1OCCCC(=O)Nc1nccs1	n	n	n	82
COc1ccc(Cc2nc3ccc(C(=O)NC(C)C)cc3o2)cc1	n	x	n	51
O=C(O)c1ccc(N=Nc2c(O)[nH]c3cc(Cl)ccc23)cc1	53	n	x	x
C[C@@H]1CN([C@H](C)CO)C(=O)c2cc(NC(=O)Cn3cnnn3)ccc2O[C@@H]1CN(C)C(=O)Nc1ccc(F)cc1	x	x	n	n
O=C(C[C@@H]1CC[C@H]2NC[C@H](O)COC[C@@H]2O1)N1CCc2ccccc2C1	x	x	n	n
COc1ccc(CCNc2cc(C)nc3c(-c4ccccc4)cnn23)cc1OC	n	n	x	x
O=C(N/N=C/c1ccc(Br)s1)c1cccs1	n	x	x	x
Cc1ccc(-c2nc3ccccc3[nH]2)cc1NC(=S)NC(=O)c1ccccc1Br	n	n	n	57.5
COc1ccc(NC(=O)N[C@H]2CC[C@@H](CCNC(=O)c3ccccc3F)O[C@@H]2CO)cc1	x	x	n	n
COc1ccc(/C(N)=N/OC(=O)c2ccc(C)c([N+](=O)[O-])c2)cc1	x	n	n	69.7
COc1ccc(NC(=O)Nc2ccc3c(c2)C(=O)N([C@H](C)CO)C[C@@H](C)[C@@H](CN(C)Cc2ccc(C(=O)O)cc2)OCCCC[C@H](C)O3)cc1	x	x	x	n
O=C(CNC(=O)c1ccco1)Nc1ccc(Br)cc1	n	n	n	42
Clc1ccc(CONc2ncnc3nonc23)c(Cl)c1	n	n	n	53
COc1ccc(NC(=O)Nc2ccc3c(c2)[C@@H]2C[C@@H](CC(=O)NCc4ccccn4)O[C@@H](CO)[C@@H]2O3)cc1	x	x	n	n
Fc1cc(Br)ccc1COc1ccc(-c2nnco2)cc1	n	119	n	55
Clc1ccc(Sc2oc(/C=N/n3cnnc3)cc2Br)cc1	n	n	149	n
Cc1cccc(NC(=O)c2cnc3sccn3c2=O)c1	n	x	n	n
COCCOCCn1c(CCCO)nc2ccccc21	n	n	82	n
COCCNC(=O)CN(C(=O)CCC(=O)Nc1nccs1)c1ccccc1OC	n	x	109	n
Nc1nc(Cl)cc(-c2ccccc2)n1	n	n	x	x
O=c1cc(-c2ccc(O)c(O)c2)oc2cc(O)cc(O)c12	n	101	n	n
CC(C)CCCN1C(N(C)C)=NC[C@@H]1C	n	n	n	n
O=C(Nc1ccc(Cl)cc1)N[C@H]1CC[C@@H](CCn2cc(-c3ccccc3F)nn2)O[C@@H]1CO	x	x	n	n
Oc1ccccc1C=NNC(=S)Nc1ccc(F)cc1	n	n	n	n
COc1ccc(C(=O)CN2CCN(c3ccc(F)cc3)CC2)cc1OC	x	n	x	x
CN(C)C(=O)c1ccc(-c2ccc3c(c2)[C@H]2[C@H](CCN2S(=O)(=O)c2cn(C)cn2)[C@@H](CO)N3)cc1	x	x	n	n
O=c1c2c(nc3cc(-c4ccc(F)cc4)[nH]n13)CCC2	n	87	x	x

Assay outcomes from PubChem.
